Experimental findings from article PMC10726135, “HNF4α isoforms regulate the circadian balance between carbohydrate and lipid metabolism in the liver” are described below.

The full ranking holds about 18,000 sequences; the median of “log2 normalized intensity” is about 0.36, and the highest 2% start at about 7.3. Many of the other results were omitted from the sample, so the highest values are more common in it than they were.

This assay concerns the target T1, HNF4alpha8 (COS-7 nuclear extract) (Homo sapiens, UniProt P41235-5 1-452).
T1 sequence: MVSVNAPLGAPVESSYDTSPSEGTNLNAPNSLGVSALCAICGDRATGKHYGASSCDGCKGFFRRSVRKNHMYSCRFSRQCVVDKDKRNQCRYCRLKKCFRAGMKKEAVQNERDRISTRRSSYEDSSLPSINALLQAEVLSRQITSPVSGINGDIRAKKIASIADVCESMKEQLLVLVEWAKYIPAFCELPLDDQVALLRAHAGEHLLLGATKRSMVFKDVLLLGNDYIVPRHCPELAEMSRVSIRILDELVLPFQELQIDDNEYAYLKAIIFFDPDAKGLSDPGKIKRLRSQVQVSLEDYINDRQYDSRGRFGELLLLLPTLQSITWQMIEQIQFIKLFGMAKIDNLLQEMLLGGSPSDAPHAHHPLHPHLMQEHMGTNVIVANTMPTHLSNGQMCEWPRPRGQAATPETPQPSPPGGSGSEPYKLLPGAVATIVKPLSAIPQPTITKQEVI
In words: protein-binding microarray; COS-7 nuclear extract on double-stranded Agilent 4x180k PBM; binding buffer, salt, pH and temperature not given in the material; high values mean tight binding. The following applies: chain copies: 2; label: 3' end of strand 1 on the slide; dsDNA, one strand shown. An outline of the steps: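 Nuclear extracts of COS-7 cells transiently transfected with a human HNF4α isoform were applied to a custom Agilent SurePrint G3 4x180k array bearing ~44,000 double-stranded ~60-nt test sequences, each in quadruplicate. The bound protein was imaged on an Agilent G2565CA scanner at 2-µm resolution. Binding signal is the normalized, background-corrected gProcessedSignal from Agilent software.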
“CTGTTTCTTTGTGTGTCAACAGAGTGCTTAGCCTAGGGAGATTAGAGTATCGGTCGA”: the binding signal turned out to be 1.48 log2 normalized intensity.

In the case of “AAGATCTGTGAAAGAAAAGTACTTTAGTGTGCCTAGGGAGATTAGAGTATCGGTCGA”, the binding signal is 0.992 log2 normalized intensity.

Regarding “CTTTGGACTTGAATTATCCTTATGGTCTCTGCCTAGGGAGATTAGAGTATCGGTCGA”, the binding signal stood at 0.611 log2 normalized intensity.

As for “TTGATCCAGGATCCTTCTTGACCAGGCAAGGCCTAGGGAGATTAGAGTATCGGTCGA”, the binding signal is 0.747 log2 normalized intensity. For “TCTTTGATTAGGAAAGGGAACTCCCTGACCGCCTAGGGAGATTAGAGTATCGGTCGA”, the binding signal stood at 0.445 log2 normalized intensity. The figure for “CTGCTGCCCAAAGGTCACCTCTTCAGATAGGCCTAGGGAGATTAGAGTATCGGTCGA” is 3.89 log2 normalized intensity; for “ATTCTCTTATCTACTTTAAGATTTGACCCTGCCTAGGGAGATTAGAGTATCGGTCGA” it is 5.76 log2 normalized intensity; for “CTGCTGGTTTTTGTCAAAGATAGTTGTAGTGCCTAGGGAGATTAGAGTATCGGTCGA” it is 1.62 log2 normalized intensity. As for “TGCCTCTTTTCTGCTTTTGGAATTTGACCTGCCTAGGGAGATTAGAGTATCGGTCGA”, the binding signal was determined as 8.78 log2 normalized intensity. Turning to “GGGTCCTGGCAGCACCTGAAGAATTTGGACGCCTAGGGAGATTAGAGTATCGGTCGA”, the binding signal is 1.76 log2 normalized intensity. In the case of “CCTTTTTGGAATGTGTTTGCATGACTCATAGCCTAGGGAGATTAGAGTATCGGTCGA”, the binding signal came to 1.5 log2 normalized intensity. As to “CCCTCGACCTTTGCCCTCCATAAGGGGGAGGCCTAGGGAGATTAGAGTATCGGTCGA”, the binding signal was found to be 6.74 log2 normalized intensity. Consider “GGACTGTGACCCCACCTCTCAGACAGAGCTGCCTAGGGAGATTAGAGTATCGGTCGA”, for which the binding signal came out at 3.8 log2 normalized intensity. With “ATGTTAGGCTGGAAAACTGGGCTGTTATTTGCCTAGGGAGATTAGAGTATCGGTCGA”, the binding signal is 0.577 log2 normalized intensity.

As to “AGAGTGAGCAGCACTTTTGGAGTTTGACCTGCCTAGGGAGATTAGAGTATCGGTCGA”, the binding signal turned out to be 8.51 log2 normalized intensity.

With “TTCGGTGCTGACCTTTGTTCACATTTGTGCGCCTAGGGAGATTAGAGTATCGGTCGA”, the binding signal was 5.96 log2 normalized intensity.

In the case of “GGAGTGACCCTGGGAGCAAAGGTCAAGAGTGCCTAGGGAGATTAGAGTATCGGTCGA”, the binding signal was 7.55 log2 normalized intensity. Under “ACACCAGGCCCTCGGCATCATGCCCTTTGGGCCTAGGGAGATTAGAGTATCGGTCGA” stands 4.63 log2 normalized intensity; under “ACCCCTCCACTGGACAGCAGCTACATAAGGGCCTAGGGAGATTAGAGTATCGGTCGA”, 1.83 log2 normalized intensity; under “TGGCCAAAGTTCAGTAAATCTTAGAGAACAGCCTAGGGAGATTAGAGTATCGGTCGA”, 2.27 log2 normalized intensity. Take “CTCCAACTGCTCCTCTTCAACTGATTCTTGGCCTAGGGAGATTAGAGTATCGGTCGA”: the binding signal was -0.845 log2 normalized intensity. In the case of “TGAATGATCAAAGGTTGGTTTTTGGAGACAGCCTAGGGAGATTAGAGTATCGGTCGA”, the binding signal amounted to 3.36 log2 normalized intensity.

In the case of “GAGCTCAGTCACAGCAGTGGACTTTGACCTGCCTAGGGAGATTAGAGTATCGGTCGA”, the binding signal came out at 11.7 log2 normalized intensity. For the sequence “CGCCGCCTCTGCCTCTTGACCCCTTGGCCCGCCTAGGGAGATTAGAGTATCGGTCGA”, the binding signal turned out to be 5.9 log2 normalized intensity. The figure for “CCAACACAGAAGCCTTTTGTTCTTTGTGTGGCCTAGGGAGATTAGAGTATCGGTCGA” is 1.47 log2 normalized intensity; for “GCAAATGTGTCTTTTTTAGTCAGCATAGTTGCCTAGGGAGATTAGAGTATCGGTCGA” it is 1.34 log2 normalized intensity.

As for “ATGCCCCATGGTAAGAACTACAGTTGACCTGCCTAGGGAGATTAGAGTATCGGTCGA”, the binding signal was 4.71 log2 normalized intensity. Turning to “AAAAACACCTGGTTCCTTGCAAGATAAGGGGCCTAGGGAGATTAGAGTATCGGTCGA”, the binding signal was -0.239 log2 normalized intensity.

On to “CAAATAAACCTTTGACCAATTGACCCTATCGCCTAGGGAGATTAGAGTATCGGTCGA”, for which the binding signal is 4.69 log2 normalized intensity. Under “AGATTCTGCAAACCTATTAATATATTCATAGCCTAGGGAGATTAGAGTATCGGTCGA” stands -0.929 log2 normalized intensity; under “GAAAGGATCTCACCCAAACCATCCCAGGCAGCCTAGGGAGATTAGAGTATCGGTCGA”, 3.1 log2 normalized intensity.

For the sequence “CTGTCGTCCCAGGGCAAAGGTCACCAGCTAGCCTAGGGAGATTAGAGTATCGGTCGA”, the binding signal was determined as 7.57 log2 normalized intensity.

“CAACTCCAAAGTCCAAAGTCCAGTCTTATCGCCTAGGGAGATTAGAGTATCGGTCGA”: the binding signal was 8.47 log2 normalized intensity. As for “AAACCTCCCCCAAACCAAAGAGAAATGGTGGCCTAGGGAGATTAGAGTATCGGTCGA”, the binding signal is 3.41 log2 normalized intensity. Under “GGTGATGTGAACCTCGATCCCTGGCTAAGGGCCTAGGGAGATTAGAGTATCGGTCGA” stands 2.38 log2 normalized intensity; under “TCCATCATTTTTCTCTCTTGGACTCTTGGAGCCTAGGGAGATTAGAGTATCGGTCGA”, 4.92 log2 normalized intensity; under “TTGCACTGTGCTTTGTTTACTTAACCTTTGGCCTAGGGAGATTAGAGTATCGGTCGA”, 4.5 log2 normalized intensity. Take “GCACTGATAAGCGTATTTCAACCTTTGATCGCCTAGGGAGATTAGAGTATCGGTCGA”: the binding signal turned out to be 8.45 log2 normalized intensity.

With “ACTACCTCTTTAGGCTGGACTCTGACCCATGCCTAGGGAGATTAGAGTATCGGTCGA”, the binding signal worked out at 7.54 log2 normalized intensity. As for “GTGGACTTTGTCCTGTGGGCTGTAAAAATCGCCTAGGGAGATTAGAGTATCGGTCGA”, the binding signal turned out to be 5.73 log2 normalized intensity. Turning to “CCCGCCTTTGACACAGGCGACCTTCGCTCGGCCTAGGGAGATTAGAGTATCGGTCGA”, the binding signal worked out at 6.06 log2 normalized intensity. The figure for “TTGCCAGTTCCCATTTGCGCTGGTTTTATGGCCTAGGGAGATTAGAGTATCGGTCGA” is 1.65 log2 normalized intensity; for “CCCCTTCTTAACATCAGAAGTTGGACTTTGGCCTAGGGAGATTAGAGTATCGGTCGA” it is 8.31 log2 normalized intensity.
